Source: PubChem
Most compounds without a hit are left out; they make up all but 9.4% or so of the library.
Rab9 prom act: qHTS Assay for Rab9 Promoter Activators. Huh7 Rab9 promoter-luciferase reporter, luminescence, 24 h. Potency, µM (highest dose often 9.22 µM), for the others: at the top dose activation, negative = inhibition, most hits filed as activators. 2.8% of 320,000 active; further: % of control where 0% means no effect; nearly all actives have a fitted effect of over 60% in size
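Luminescence read-out: Huh7 cells stably expressing Rab9-luciferase, treated 24 h with compound at 37 °C, then lysed with luciferase reagent for 10 min at ambient before reading.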
ELG1 repair inh: qHTS screen for small molecules that inhibit ELG1-dependent DNA repair in human embryonic kidney (HEK293T) cells expressing luciferase-tagged ELG1; HEK293T ELG1-luciferase reporter, luminescence, 16 h; DNA damage induced by 5-fluorouridine; Potency, µM (series often up to 46.1 µM), inactives show at the top dose activity change, negative = inhibition, most hits filed as inhibitors; 2.3% of 330,000 active; further: on the % scale 0 is the no-effect control and ±100 the full control effect; nearly all actives have a fitted effect of over 55% in size
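Reporter activity after DNA damage by 5-fluorouridine is monitored. Compound-treated cells incubate 16 hr at 37 °C, then ONE-Glo is added for 30 min before luminescence reading.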
ELG1 genotox: qHTS screen for small molecules that induce genotoxicity in human embryonic kidney (HEK293T) cells expressing luciferase-tagged ELG1. HEK293T ELG1-luciferase reporter, luminescence, 16 h. Potency, µM (top dose mostly 46 µM), for inactives: at the top dose activity change, positive = activation, usual class: activators. 1.3% of 330,000 active. AID 504466, 2011; further: % of control where 0% means no effect; nearly all actives have a fitted effect of over 60% in size
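HEK293T cells expressing luciferase-tagged ELG1 were treated with compound or DMSO for 16 hr at 37°C. Luciferase activity was then read after 30 min with ONE-Glo at room temperature; rising signal flags genetic stress.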
NPC1 prom act: qHTS Assay for NPC1 Promoter Activators; Huh7 NPC1 promoter luciferase reporter, 24 h; 2.4% of 320,000 active; Potency, µM (titrated, usually from 9.22 µM), inactives show at the highest dose activation, most hits filed as activators; AID 485313, 2010; further: % of control where 0% means no effect; nearly all actives have a fitted effect of over 60% in size
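Stable NPC1-promoter luciferase Huh7 line; cpd (DMSO) 24 h, 37 °C, 5% CO2; Amplite luciferase reagent 10 min RT; luminescence readout. qHTS format.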
SMN2 splice enh: qHTS Assay for Enhancers of SMN2 Splice Variant Expression; HEK293 SMN2-luciferase splicing reporter, luminescence, 30-36 h; Potency, µM (series often up to 46.1 µM), for the others: at the top dose activity change, positive = activation, hits mostly activators; 2.8% of 210,000 active; further: % of control where 0% means no effect; nearly all actives have a fitted effect of over 55% in size
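HEK293 cells carry an SMN2 […]–luciferase reporter in which exon 7 inclusion puts luciferase in frame. Cells were plated 10-12 h before compound addition, then incubated 30-36 h at 37C. ONE-Glo luminescence was read; sodium butyrate at 4.5 mM final served as control.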
FLuc modulator: qHTS profiling assay for firefly luciferase inhibitor/activator using purifed enzyme and Km concentrations of substrates (counterscreen for miR-21 project). purified FLuc, Km substrates, luminescence inhibition. Potency, µM (doses to about 57.5 µM), for the others: top-dose activity change, negative = inhibition, most hits filed as inhibitors. AID 588342, 2011. 6.9% of 360,000 active. Luciferin 4-monooxygenase (Photinus pyralis), P08659;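 further: plate controls were vehicle for no effect and reference inhibitor for full effect; nearly all actives have a fitted effect of over 55% in size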
Target sequence (P08659 whole entry, looked up): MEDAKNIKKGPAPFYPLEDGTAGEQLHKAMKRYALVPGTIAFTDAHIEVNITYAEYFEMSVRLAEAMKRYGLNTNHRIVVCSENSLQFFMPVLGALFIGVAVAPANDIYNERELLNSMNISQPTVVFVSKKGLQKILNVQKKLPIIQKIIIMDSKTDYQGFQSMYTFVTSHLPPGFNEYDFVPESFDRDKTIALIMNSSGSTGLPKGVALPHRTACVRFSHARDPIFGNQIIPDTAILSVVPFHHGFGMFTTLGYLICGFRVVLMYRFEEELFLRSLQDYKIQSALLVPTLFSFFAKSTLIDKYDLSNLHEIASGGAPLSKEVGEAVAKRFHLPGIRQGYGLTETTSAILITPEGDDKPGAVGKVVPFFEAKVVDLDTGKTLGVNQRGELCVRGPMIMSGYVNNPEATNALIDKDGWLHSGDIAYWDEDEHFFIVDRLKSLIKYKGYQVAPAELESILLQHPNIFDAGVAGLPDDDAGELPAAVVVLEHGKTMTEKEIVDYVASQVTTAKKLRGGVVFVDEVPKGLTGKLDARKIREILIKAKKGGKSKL
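Biochemical qHTS of compounds, final roughly 60 µM downward over six points, against 10 nM purified firefly luciferase using Km concentrations of substrates (10 uM D-luciferin, 10 uM ATP) in Tris acetate pH 7.5 buffer; luminescence output.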
An asterisk follows results filed as active; u = inconclusive; x = no result shown; [ ] = another dose, or the depositor's remark. The call rests on the fitted dose curve; in most records, active means well fitted curve in the direction sought with a large enough effect; inconclusive means small, poorly fitted or top-dose-only effect, or another doubt; inactive means no such curve, though single readings can be large; an effect the other way counts as inactive or inconclusive. Potency means the concentration at half of the fitted maximal effect.

SMILES | Rab9 prom act | ELG1 repair inh | ELG1 genotox | NPC1 prom act | SMN2 splice enh | FLuc modulator
O=C(COC(=O)C(O)c1ccccc1)c1ccc2c(c1)OCCO2 (stereo not drawn) | -1% | u | 4% | -5% | -8% | 1.5µM*
O=C(COC(=O)c1cccs1)NC12CC3CC(CC(C3)C1)C2 | 11% | 9% | -1% | -3% | 8% | 24µM*
CCC/C=C(\CCC)C(NS(=O)(=O)CC12CCC(CC1=O)C2(C)C)c1ccc(C(=O)OC)cc1 (stereo not drawn) | x | x | x | x | -25% | x
COc1ccc(/C=N/NC(=O)c2sc3nc(C)cc(C)c3c2N)cc1 | 2% | 16% | 3% | 2% | x | 9.5µM*
Cc1csc2nc(COc3ccccc3NC(=O)c3ccco3)cc(=O)n12 | x | x | x | x | -11% | 2%
O=[N+]([O-])c1ccc(-c2cn3c(n2)CCC3)cc1 | u | u | 15% | u | x | 24µM*
C/C(=N\NC(=O)c1ccncc1)c1cccs1 | 7% | u | u | 18% | x | -18%
O=C(c1cc(COc2ccc(F)cc2F)on1)N1C[C@H]2CC[C@H]1C2 | u | u | 25% | 19% | x | u
O=C(O)c1ccc(-c2ccccn2)s1 | 11% | u | u | 12% | 13% | u
COc1ccccc1CNC(=O)CCCN1C(=O)CSc2c1c(C)nn2-c1ccccc1 | x | x | x | x | x | -1%
Cc1ccc(CCNC(=O)c2cc3n(n2)CCCN(Cc2ccc(C)cc2)C3=O)cc1 | x | x | x | x | x | -4%
Cc1ccc(/C=N/NC(=O)c2cc(C)oc2C)cc1 | 24% | u | u | 12% | x | 4.3µM*
CCN1C(=O)c2ccccc2Sc2ccc(NC(=O)Nc3cccc([N+](=O)[O-])c3C)cc21 | x | x | x | x | x | -8%
Cc1ccc(C(=O)Nc2cccnc2Cl)cc1Cl | u | u | 18µM* | u | x | 17µM*
O=C(CNc1ccccc1)N/N=C/c1ccc2c(c1)OCO2 | 3% | 3% | 2% | 5% | 7% | u
COc1ccc(NC(=O)c2cc(-c3cccs3)on2)cc1OC | 0% | u | 3% | 0% | -2% | -5%
O=C(CSc1ccccc1)Nc1ccc2c(c1)OCCO2 | 0.63µM* | u | 1.6µM* | 0.89µM* | x | 2.4µM*
COc1cc(SC)ccc1C(=O)Nc1ccc2ncccc2c1 | 0.45µM* | u | u | 1.3µM* | x | 0.76µM*
CC(=O)c1ccc(NC(=O)c2cnsn2)cc1 | 1µM* | u | u | 2µM* | x | 12µM*
CC1(C)Nc2ccc(O)cc2-c2c1ssc2=S | 3% | 12µM* | -10% | -1% | -10% | -10%
O=CN/N=C/c1c(O)ccc2ccccc12 | -29% | 21µM* | 0% | -33% | x | -1%
CCN(C(=O)CSc1nc2ccccc2n1CC(=O)NCc1ccc(OC)cc1)c1ccccc1 | x | x | x | x | x | -15%
FC(F)(F)c1cnc(C(c2ccccn2)c2ncn[nH]2)c(Cl)c1 (stereo not drawn) | -2% | 26µM* | 4% | -2% | -79% | -1%
